Inconclusive results are not listed. Activity calls are given as the source filed them. Unless noted, calls follow the shape of the dose curve; as a rule, active = well fitted curve in the direction sought with a large enough effect in the repeat runs; inconclusive = weak or mixed curves; inactive = no such curve, though single readings can be large; an effect the other way counts as inactive or inconclusive. Positions of bridges follow the written chain, without caps; N, C: chain ends. Non-standard residues stand in square brackets, D forms with d. Residues, ends and D or L forms follow the SMILES beside them. hArg = N=C(N)NCCCC[C@H](N)C(=O)O; Mpa = O=C(O)CCS
Tests used:
[1] = qHTS assay to identify small molecule antagonists of the estrogen receptor beta (ER-beta) signaling pathway - cell viability counter screen (AID 1259382);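 also: HEK293T cells carrying ER-beta-UAS-bla reporter stimulated with estradiol; series mostly up to about 92 µM; nearly all actives have a fitted effect of over 55% in size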
Summary of the method: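 ER-beta-UAS-bla HEK293T cells (2,000/well, 2% charcoal-stripped FBS) were pre-incubated 6 hr at 37C, then given compound plus 1nM final 17-beta-estradiol for 16 hr. Viability was read in the same wells by CellTiter-Glo luminescence after 30 min at room temperature.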

[2] = qHTS assay to identify small molecule agonists or antagonists of the thyroid stimulating hormone receptor (TSHR) signaling pathway - wild type cell line counter screen (AID 1259384; calls by dose curve)
Summary of the method: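 Wild-type HEK293 cells were plated 18 h at 37 C/5% CO2, pin-dosed with compound plus Ro20-1724 medium, held 30 min at room temperature, then given cAMP-d2 and anti-cAMP-cryptate; fluorescence was read after 1 h. Fifteen concentrations, triplicate.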

[3] = target: Thyrotropin receptor (Homo sapiens) (UniProt P16473); assay: qHTS assay to identify small molecule antagonists of the thyroid stimulating hormone receptor (TSHR) signaling pathway (AID 1259385; calls by dose curve; also: nearly all actives have a fitted effect of over 20% in size)
Summary of the method: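 TSHR-HEK293 cells were plated and held 18 h at 37C/5% CO2, then given compound plus Ro20-1724 and stimulated with TSH at 1.5 ng/mL final. After 30 min at room temperature, cAMP was detected with cAMP-d2/anti-cAMP-cryptate (1 h) by fluorescence.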

[4] = qHTS assay to identify small molecule agonists of the estrogen receptor alpha (ER-alpha) signaling pathway in the presence of an antagonist - cell viability counter screen (AID 1259386);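 also: series mostly up to about 92 µM; cells exposed to compounds for 22 h at 37 °C before the viability read; nearly all actives have a fitted effect of over 30% in size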
Summary of the method: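 VM7Luc4E2 cells (endogenous full-length ER-alpha, 4×ERE-luciferase) were held 5 days in phenol red-free medium with 10% charcoal-stripped FBS, plated, then given 10.0nM ICI-182,780 and compounds at 15 concentrations for 22hr at 37C; viability read by CellTiter-Fluor fluorescence.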

[5] = target: Progesterone receptor (Homo sapiens) (UniProt P06401); assay: qHTS assay to identify small molecule agonists of the progesterone receptor (PR) signaling pathway (AID 1346784; calls by dose curve; also: nearly all actives have a fitted effect of over 30% in size)
Summary of the method: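 Reporter assay, GripTite PR-UAS-bla HEK 293T cells: 16 hr exposure to DMSO-dissolved compounds at 37C, 5% CO2, in steroid-depleted (2% charcoal-stripped FBS) medium; beta-lactamase measured by FRET fluorescence.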

[6] = target: Progesterone receptor (Homo sapiens) (UniProt P06401); assay: qHTS assay to identify small molecule antagonists of the progesterone receptor (PR) signaling pathway (AID 1346795; active = well fitted inhibition curve with a large enough effect in the signal ratio in the repeat runs, not every such curve was filed as active; the % refers to the signal ratio)
Summary of the method: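 Stimulus R5020 at 1 nM final; cells HEK293T PR-UAS-bla; medium with 2% charcoal-stripped FBS; compound exposure 16 hr at 37C, 5% CO2; detection by FRET beta-lactamase substrate, 2 hr, room temperature.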

[7] = qHTS assay to identify small molecule antagonists of the progesterone receptor (PR) signaling pathway - cell viability counter screen (AID 1346798); also: series mostly up to about 92 µM; nearly all actives have a fitted effect of over 50% in size
Summary of the method: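 In the same plates used for the beta-lactamase readout, cell viability of compound- and R5020-treated PR-UAS-bla HEK293T cells (16 hr, 37C) was assessed by CellTiter-Glo luminescence.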

[8] = qHTS assay to identify small molecule agonists of the progesterone receptor (PR) signaling pathway - cell viability counter screen (AID 1346799; calls by dose curve; also: nearly all actives have a fitted effect of over 45% in size)
Summary of the method: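 Multiplexed viability read: CellTiter-Glo luminescence, 30 min RT, following LiveBLAzer FRET measurement on PR-UAS-bla HEK293T cells exposed to compounds 16 hr.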

[9] = qHTS assay to identify small molecule agonists of the TGF-beta/Smad signaling pathway - cell viability counter screen (AID 1346829); also: top concentration of the series differs between compounds; nearly all actives have a fitted effect of over 45% in size
Summary of the method: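 Cytotoxicity counter screen: CellTiter-Glo luminescence (30 min, room temperature) measured in the SBE-bla HEK 293T reporter wells after 5 hr compound treatment at 37 C and the 2 hr substrate step.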

[10] = qHTS assay to identify small molecule agonists of the TGF-beta/Smad signaling pathway (AID 1346859; active = well fitted activation curve with a large enough effect in the signal ratio in the repeat runs, not every such curve was filed as active; the % refers to the signal ratio; also: series mostly up to about 77 µM)
Summary of the method: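 Screening used HEK 293T SBE-bla cells at 4,000/well. Test agents: 5 hr, 37 C. Detection: FRET substrate, 2 hr RT, then excitation 405 nm with emissions at 460 and 530 nm.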

[11] = target: Thyrotropin-releasing hormone receptor (Homo sapiens) (UniProt P34981); assay: qHTS assay to identify small molecule antagonists of the thyrotropin-releasing hormone receptor (TRHR) signaling pathway (AID 1346877; active = well fitted inhibition curve with a large enough effect in the repeat runs, not every such curve was filed as active; also: series mostly up to about 51 µM)
Summary of the method: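 TRHR-expressing HEK293 cells were seeded, cultured 18 h at 37 °C, then loaded with calcium dye for 2 h. Compounds were pre-incubated 5 min at room temperature before 1 nM TRH (final) was added, and kinetic fluorescence was recorded for 3 min.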

[12] = target: Thyrotropin-releasing hormone receptor (Homo sapiens) (UniProt P34981); assay: qHTS assay to identify small molecule agonists of the thyrotropin-releasing hormone receptor (TRHR) signaling pathway (AID 1346891; calls by dose curve; also: series mostly up to about 58 µM)
Summary of the method: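 Readout was intracellular calcium fluorescence in TRHR-Hek293 cells. Cells were incubated 18 h, dye-loaded 2 h at 37 °C, and treated with compound in agonist mode.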

[13] = Human pregnane X receptor (PXR) small molecule agonists, qHTS cell viability counter screen (AID 1346977); also: nearly all actives have a fitted effect of over 50% in size
Summary of the method: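 In each well, the PXR reporter HepG2 line was checked for viability: CellTiter-Fluor reagent added 23hr post-dosing, fluorescence read after 1hr incubation at 37C.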

[14] = Caspase-3/7 induction in HepG2 cells by small molecules, qHTS assay (AID 1346978); also: nearly all actives have a fitted effect of over 15% in size
Summary of the method: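 Wild-type HepG2 cells (2,000/well) were settled 5 h at 37 C, 5% CO2, then exposed to compounds in DMSO for 17 h. Caspase-3/7 activity was read by luminescence 30 min after adding Caspase-Glo 3/7 reagent at room temperature.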

[15] = Caspase-3/7 induction in CHO-K1 cells by small molecules, qHTS cell viability counter screen (AID 1346979); also: nearly all actives have a fitted effect of over 35% in size; also: potency is read from the fitted curve at half-maximal effect
Summary of the method: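 Following a 5hr settling period, CHO-K1 cells at 1,500 per well received DMSO-dissolved compounds. Cell viability was quantified 16hr later by CellTiter-Fluor fluorescence, measured after 1hr with reagent at 37C.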

[16] = Caspase-3/7 induction in CHO-K1 cells by small molecules, qHTS assay (AID 1346980); also: nearly all actives have a fitted effect of over 15% in size
Summary of the method: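 Wild-type cells were seeded at 1,500 per well and settled 5 hr at 37 C, 5% CO2, then exposed to DMSO-dissolved compounds for 17 hr. Caspase-Glo 3/7 reagent was added, and luminescence was read after 30min at room temperature.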

[17] = Caspase-3/7 induction in HepG2 cells by small molecules, qHTS cell viability counter screen (AID 1346981); also: series mostly up to about 92 µM; nearly all actives have a fitted effect of over 30% in size
Summary of the method: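 Wild-type HepG2 cells (2,000/well) were allowed to settle for 5 hr at 37 C, 5% CO2, then dosed with compounds in DMSO by pin transfer. After 16 hr at 37 C, CellTiter-Fluor was added and fluorescence read 1 hr later.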

[18] = qHTS assay to identify small molecule antagonists of the TGF-beta/Smad signaling pathway - cell viability counter screen (AID 1346824); also: nearly all actives have a fitted effect of over 50% in size
Summary of the method: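 SBE-bla HEK 293T cells were plated overnight at 37 C, then given compounds in DMSO plus TGF-beta1 (added as 0.25 ng/mL solution) for 5 hr. After the bla read, CellTiter-Glo was added to the same wells and luminescence read after 30 min at room temperature.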

[19] = target: Estrogen receptor (Homo sapiens) (UniProt P03372); assay: qHTS assay to identify small molecule agonists of the estrogen receptor alpha (ER-alpha) signaling pathway in the presence of an antagonist (AID 1259383; calls by dose curve; also: top concentration of the series differs between compounds; nearly all actives have a fitted effect of over 15% in size)
Summary of the method: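 VM7Luc4E2 cells (endogenous full-length ER-alpha, 4×ERE-luciferase) were precultured 5 days in phenol red-free medium with 10% charcoal-stripped FBS, given 10.0nM ICI-182,780 (final), then treated with compounds at 15 concentrations for 22hr at 37C; luminescence read with ONE-Glo.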
% is scaled to controls: 0 for no effect and ±100 for the full control effect.

Chain of Thyrotropin receptor (Homo sapiens) (P16473 whole entry, looked up): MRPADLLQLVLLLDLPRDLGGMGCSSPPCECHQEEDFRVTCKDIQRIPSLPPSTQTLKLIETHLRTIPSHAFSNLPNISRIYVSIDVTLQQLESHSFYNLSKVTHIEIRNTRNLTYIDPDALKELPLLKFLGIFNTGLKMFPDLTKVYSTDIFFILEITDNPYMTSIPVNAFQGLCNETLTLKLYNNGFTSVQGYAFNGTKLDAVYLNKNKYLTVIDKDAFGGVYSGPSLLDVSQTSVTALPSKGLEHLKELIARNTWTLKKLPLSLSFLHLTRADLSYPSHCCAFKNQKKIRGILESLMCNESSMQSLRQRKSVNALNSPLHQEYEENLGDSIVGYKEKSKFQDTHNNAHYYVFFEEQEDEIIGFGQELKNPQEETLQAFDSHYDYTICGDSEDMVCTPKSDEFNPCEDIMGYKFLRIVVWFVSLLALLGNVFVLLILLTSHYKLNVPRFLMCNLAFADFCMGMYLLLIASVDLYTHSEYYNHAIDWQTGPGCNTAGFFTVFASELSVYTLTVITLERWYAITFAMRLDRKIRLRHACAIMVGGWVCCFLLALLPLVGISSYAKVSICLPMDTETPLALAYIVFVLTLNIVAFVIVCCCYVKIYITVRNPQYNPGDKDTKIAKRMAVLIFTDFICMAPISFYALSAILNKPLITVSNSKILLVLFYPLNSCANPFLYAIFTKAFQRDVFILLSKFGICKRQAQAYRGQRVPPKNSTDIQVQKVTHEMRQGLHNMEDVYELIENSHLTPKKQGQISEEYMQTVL
Chain of Estrogen receptor (Homo sapiens) (P03372 whole entry, looked up): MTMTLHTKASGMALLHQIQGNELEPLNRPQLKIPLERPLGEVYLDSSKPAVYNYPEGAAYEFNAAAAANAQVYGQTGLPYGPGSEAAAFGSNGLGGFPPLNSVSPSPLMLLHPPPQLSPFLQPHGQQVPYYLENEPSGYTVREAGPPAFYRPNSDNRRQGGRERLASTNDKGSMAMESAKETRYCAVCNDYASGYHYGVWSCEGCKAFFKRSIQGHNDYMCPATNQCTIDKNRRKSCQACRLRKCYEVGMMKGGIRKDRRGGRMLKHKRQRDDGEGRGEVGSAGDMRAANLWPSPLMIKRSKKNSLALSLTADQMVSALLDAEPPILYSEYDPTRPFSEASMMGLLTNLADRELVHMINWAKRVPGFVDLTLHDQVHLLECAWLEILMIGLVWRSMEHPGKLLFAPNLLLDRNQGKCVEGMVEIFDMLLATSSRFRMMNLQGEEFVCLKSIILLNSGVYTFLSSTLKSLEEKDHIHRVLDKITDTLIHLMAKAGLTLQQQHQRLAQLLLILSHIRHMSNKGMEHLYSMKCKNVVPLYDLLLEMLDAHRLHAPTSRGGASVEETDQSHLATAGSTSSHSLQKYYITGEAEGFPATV
Chain of Progesterone receptor (Homo sapiens) (P06401 whole entry, looked up): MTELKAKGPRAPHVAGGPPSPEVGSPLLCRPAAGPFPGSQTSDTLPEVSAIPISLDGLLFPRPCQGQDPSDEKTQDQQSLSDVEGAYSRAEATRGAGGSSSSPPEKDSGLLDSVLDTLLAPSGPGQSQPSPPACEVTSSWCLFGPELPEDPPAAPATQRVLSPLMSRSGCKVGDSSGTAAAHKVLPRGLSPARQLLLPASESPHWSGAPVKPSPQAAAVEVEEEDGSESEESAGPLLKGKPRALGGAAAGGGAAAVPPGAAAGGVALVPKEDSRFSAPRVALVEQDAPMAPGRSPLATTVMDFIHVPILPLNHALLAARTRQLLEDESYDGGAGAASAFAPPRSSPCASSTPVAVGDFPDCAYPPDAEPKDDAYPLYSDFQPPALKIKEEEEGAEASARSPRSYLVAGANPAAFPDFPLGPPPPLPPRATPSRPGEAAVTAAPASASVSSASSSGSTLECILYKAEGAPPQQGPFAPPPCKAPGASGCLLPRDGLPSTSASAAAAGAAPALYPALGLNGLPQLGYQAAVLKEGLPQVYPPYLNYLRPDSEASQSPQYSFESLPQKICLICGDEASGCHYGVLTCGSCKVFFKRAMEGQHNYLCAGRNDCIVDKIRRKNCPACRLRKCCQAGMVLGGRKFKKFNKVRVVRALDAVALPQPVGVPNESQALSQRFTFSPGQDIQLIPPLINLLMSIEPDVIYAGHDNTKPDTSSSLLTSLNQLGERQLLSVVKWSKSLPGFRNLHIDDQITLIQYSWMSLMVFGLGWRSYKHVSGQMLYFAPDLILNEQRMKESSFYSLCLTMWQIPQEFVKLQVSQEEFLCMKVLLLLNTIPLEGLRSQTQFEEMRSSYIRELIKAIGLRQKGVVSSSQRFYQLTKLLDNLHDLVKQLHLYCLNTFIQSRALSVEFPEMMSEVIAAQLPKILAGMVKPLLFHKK
Chain of Thyrotropin-releasing hormone receptor (Homo sapiens) (P34981 whole entry, looked up): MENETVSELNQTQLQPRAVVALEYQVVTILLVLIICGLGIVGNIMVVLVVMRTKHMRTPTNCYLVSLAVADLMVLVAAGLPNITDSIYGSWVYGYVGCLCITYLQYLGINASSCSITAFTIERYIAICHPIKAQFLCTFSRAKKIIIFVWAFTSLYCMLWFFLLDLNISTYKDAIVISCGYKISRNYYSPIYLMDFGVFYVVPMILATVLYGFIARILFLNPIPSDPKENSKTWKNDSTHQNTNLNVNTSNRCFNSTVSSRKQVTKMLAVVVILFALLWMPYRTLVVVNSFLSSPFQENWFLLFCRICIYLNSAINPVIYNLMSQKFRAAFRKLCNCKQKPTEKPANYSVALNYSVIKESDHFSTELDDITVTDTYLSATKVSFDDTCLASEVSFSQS

CCOC(CN1CCN(CC(C)C(=O)c2ccccc2)CC1)c1ccccc1 (configuration not stated)
inactive: activity change, negative = cytotoxicity [1] -10.1% [at 19 µM] | cAMP activity change [2] 5.14% [at 18.9 µM] | activity change, negative = inhibition [3] 0.0091% [at 19 µM] | activity change, negative = cytotoxicity [4] -9.47% [at 19 µM] | activation [5] 0.845% [at 19 µM] | activity change, negative = inhibition [6] 8.35% [at 18.9 µM] | activity change, negative = cytotoxicity [7] 27.5% [at 18.9 µM] | activity change, negative = cytotoxicity [8] 2.31% [at 19 µM] | activity change, negative = cytotoxicity [9] -11.2% [at 15.8 µM] | activation [10] -2.36% [at 15.8 µM] | activity, negative = inhibition [11] -3.1% [at 10.5 µM] | activation [12] 0.148% [at 11.8 µM] | activity change, negative = cytotoxicity [13] -0.628% [at 19 µM] | caspase activation [14] 0.292% [at 19 µM] | activity change, negative = cytotoxicity [15] 0.23% [at 19 µM] | caspase-3/7 activation [16] 0.336% [at 19 µM] | activity change, negative = cytotoxicity [17] -1.17% [at 19 µM]

NCc1ccc(S(N)(=O)=O)cc1
inactive: outcome [1] | outcome [2] | outcome [3] | outcome [4] | Potency [5] | Potency [6] | outcome [7] | outcome [8] | outcome [10] | outcome [11] | outcome [12] | outcome [14] | Potency [15] | outcome [16] | outcome [17]

Cc1ccc(C(C)NC(=O)[C@@H](NC(=O)OC(C)C)C(C)C)cc1 (some centres not stated)
inactive: outcome [1] | outcome [2] | outcome [3] | outcome [4] | Potency [5] | Potency [6] | outcome [8] | outcome [18] | outcome [9] | outcome [10] | outcome [11] | outcome [12] | outcome [13] | outcome [14] | Potency [15] | outcome [16] | outcome [17]

CN(C)CCCO[C@@H]1[C@H]2OC(C)(C)O[C@H]2O[C@@H]1C(O)CO (some centres not stated)
inactive: outcome [1] | Potency [19] | outcome [4] | Potency [5] | Potency [6] | outcome [8] | outcome [9] | outcome [10] | outcome [11] | outcome [12] | outcome [14] | Potency [15] | outcome [16] | outcome [17]

CC(C)C1OCCN1CCOC(=O)NCCCCCCNC(=O)OCCN1CCOC1C(C)C (configuration not stated)
inactive: outcome [1] | Potency [19] | outcome [4] | Potency [5] | outcome [7] | outcome [8] | outcome [18] | outcome [10] | outcome [11] | outcome [12] | outcome [13] | outcome [14] | Potency [15] | outcome [16] | outcome [17]

NCC1(Cc2noc(=O)[nH]2)CCCCC1
inactive: outcome [1] | Potency [19] | outcome [4] | Potency [5] | Potency [6] | outcome [7] | outcome [8] | outcome [9] | outcome [10] | outcome [13] | outcome [14] | Potency [15] | outcome [16] | outcome [17]

O=C(O)CSCC(=O)NC1CCSC1=O (configuration not stated)
inactive: outcome [1] | outcome [2] | outcome [3] | outcome [4] | Potency [5] | Potency [6] | outcome [7] | outcome [18] | outcome [9] | outcome [10] | outcome [11] | outcome [12] | outcome [13] | outcome [14] | Potency [15] | outcome [16] | outcome [17]

CO[C@@]1(NC(=O)Cc2cccs2)C(=O)N2C(C(=O)O)=C(COC(N)=O)CS[C@@H]21
inactive: outcome [1] | Potency [19] | outcome [4] | Potency [5] | Potency [6] | outcome [7] | outcome [8] | outcome [18] | outcome [9] | outcome [10] | outcome [11] | outcome [12] | outcome [14] | Potency [15] | outcome [16] | outcome [17]

Cc1ccnc(N)c1
inactive: outcome [1] | outcome [2] | outcome [3] | outcome [4] | Potency [5] | Potency [6] | outcome [7] | outcome [8] | outcome [18] | outcome [9] | outcome [10] | outcome [13] | outcome [14] | outcome [16]

CC(C)[C@H]1CC[C@H](C)C[C@@H]1O
inactive: outcome [1] | outcome [2] | outcome [3] | outcome [4] | Potency [5] | Potency [6] | outcome [7] | outcome [8] | outcome [18] | outcome [9] | outcome [10] | outcome [11] | outcome [12] | outcome [13] | outcome [14] | outcome [16] | outcome [17]

NC(=O)[C@@H]1CSSCCC(=O)N[C@@H](CCCCN=C(N)N)C(=O)NCC(=O)N[C@@H](CC(=O)O)C(=O)N[C@@H](Cc2c[nH]c3ccccc23)C(=O)N2CCC[C@H]2C(=O)N1 ([Mpa][hArg]GDWPC-NH2; disulfide 1-7)
inactive: outcome [1] | outcome [2] | outcome [3] | outcome [4] | Potency [5] | Potency [6] | outcome [7] | outcome [8] | outcome [18] | outcome [9] | outcome [10] | outcome [11] | outcome [12] | outcome [13] | outcome [14] | outcome [16] | outcome [17]
active: Potency [15] 10.6 µM

CNCCS(=O)(=O)O
inactive: outcome [1] | outcome [2] | outcome [3] | outcome [4] | Potency [5] | Potency [6] | outcome [7] | outcome [8] | outcome [18] | outcome [10] | outcome [11] | outcome [12] | outcome [13] | outcome [14] | Potency [15] | outcome [16] | outcome [17]

CN(C)CCOC(=O)C(c1ccccc1)C1(O)CCCC1 (configuration not stated)
inactive: outcome [1] | Potency [19] | outcome [4] | Potency [5] | Potency [6] | outcome [8] | outcome [18] | outcome [9] | outcome [10] | outcome [11] | outcome [12] | outcome [13] | outcome [14] | Potency [15] | outcome [16] | outcome [17]

From PubChem BioAssay (Tox21)
